Source: PubChem
G9a block – blocks human histone lysine methyltransferase G9a. Q96KQ7. G9a H3K9 monomethylation, AlphaScreen, 2 h. Potency, µM (titrated, usually from 102 µM), for inactives: at the highest dose activity, negative = inhibition, most hits filed as inhibitors. 8.8% of 350,000 active; also: % is scaled to controls: 0 for no effect and ±100 for the full control effect; nearly all actives have a fitted effect of over 75% in size
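Chemiluminescent proximity detection of H3K9 monomethylation, read after 10 min bead incubation in the dark. Reaction: 20 nM G9a, 500 nM biotin-H3K9 peptide, 20 uM SAM cofactor, 2 h, room temperature, following 15 min enzyme-compound preincubation.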
HP1b chromo inh – inhibitors of HP1-beta chromodomain binding to methylated histone tails. P83916. AlphaScreen HP1-beta / biotin-H3K9me3 peptide binding. Potency, µM (series often up to 114 µM), without a hit: top-dose activity change, negative = inhibition, most hits filed as inhibitors. 0.56% of 390,000 active. AID 540317; also: nearly all actives have a fitted effect of over 70% in size
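HP1-beta protein (50 nM final) preincubated 30 min at room temperature with biotinylated H3(1-18)K9me3 peptide (50 nM) in PBS pH 7.4, 0.01% Tween-20, then compound added for 30 min. AlphaScreen streptavidin donor/nickel chelate acceptor beads (10 ug/mL final), 30 min dark, luminescence read.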
BAZ2B block – inhibitors of human BAZ2B bromodomain. Potency, µM (highest dose often 114 µM), without a hit: at the highest dose activity change, negative = inhibition, most hits filed as inhibitors. 4.4% of 360,000 active. AlphaScreen BAZ2B-H3K14Ac peptide displacement; also: % is scaled to controls: 0 for no effect and ±100 for the full control effect; nearly all actives have a fitted effect of over 60% in size
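In this displacement format the biotinylated H3(5-23) peptide acetylated at Lys14 serves as ligand at 50 nM, with BAZ2B at 50 nM in PBS pH 7.4 containing 0.01% Tween-20. Donor and acceptor beads are 10 ug/mL final.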
Sfp inh – blocks B. subtilis Sfp PPTase activity | AID 1490 | Biochemical Sfp PPTase activity, qHTS | 3.5% of 310,000 active | Potency, µM, inactives show largest response in the series, negative = inhibition, actives largely listed as inhibitors;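 also: the enzyme is Sfp with the accession as filed and its product quenches rhodamine fluorescence; 0% = enzyme reaction without inhibitor and -100% = no enzyme wells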
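With Hepes-Na pH 7.6 buffer containing 10 mM MgCl2, Sfp (15 nM) modified BHQ-2-YbbR (12.5 uM) using rhodamine-CoA (5 uM). Two reads 30 minutes apart at 525/598 nm yielded each well's rate.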
JMJD2A Tudor – JMJD2A Tudor domain (human) inhibition. 4.4% of 390,000 active. AID 504339. AlphaScreen JMJD2A-Tudor / H3K4me3 peptide binding. Potency, µM (series often up to 114 µM), inactives show top-dose activity change, negative = inhibition, usual class: inhibitors; also: % is scaled to controls: 0 for no effect and ±100 for the full control effect; nearly all actives have a fitted effect of over 50% in size
* hit, by the source's call; ? = inconclusive; . = no result shown; ! = not active in a repeat; [ ] = another dose, or the depositor's remark. Rows were chosen to be rich in hits. Some 12% of all compounds tested hit in one or more screens of this group. Calls follow the shape of the dose curve; as a rule, active = well fitted curve in the direction sought with a large enough effect; inconclusive = small, poorly fitted or top-dose-only effect, or another doubt; inactive = no such curve, though single readings can be large; an effect the other way counts as inactive or inconclusive. Potency is read from the fitted curve at half-maximal effect.

SMILES	G9a block	HP1b chromo inh	BAZ2B block	Sfp inh	JMJD2A Tudor
CC1=NN(c2ccc(C(=O)OC(C)C)cc2)C(=O)/C1=C\C=C\c1ccco1	4.5µM*	?	4µM*	?	18µM*
COCCn1c(=NC(=O)c2cc(Cl)sc2Cl)sc2cc(S(N)(=O)=O)ccc21	28µM*	16%	-8%	11%	-7%
CC[C@]12c3[nH]c4ccc(Cl)cc4c3CCN1C(=O)[C@@H](CC(=O)NCc1ccco1)C[C@@H]2C(=O)N1CCN(C(=O)c2ccco2)CC1	.	?	.	.	-30%
Cc1ccc(S(=O)(=O)NN2C(=O)c3ccccc3NC2c2ccccc2F)cc1 (configuration not stated)	6%	41%	50µM*	9%	-5%
CCCC[n+]1ccn(C2=C([O-])c3ccccc3C(=O)/C2=N\S(=O)(=O)c2ccc(Br)cc2)c1	45µM*	18%	89µM*	-12%	-12%
COc1cc(CN2CCNC(=O)C2CC(=O)NCCC2=CCCCC2)cc(OC)c1 (configuration not stated)	50µM*	28%	-24%	4%	-17%
Cc1cc(C)n2nc(C(=O)NC(c3ccccc3)c3ccccc3)nc2n1	20%	10%	10%	19%	-16%
O=C(CNC(=O)c1cccc(Br)c1)N/N=C/c1ccc[nH]1	49%	22%	0%	-9%	-12%
CCCOc1cccc(C2/C(=C(/O)c3ccc4c(c3)CC(C)O4)C(=O)C(=O)N2CCN2CCOCC2)c1 (configuration not stated)	50µM*	24%	-21%[57.1 µM]	3%	-15%
O=C(CC1C(=O)NCCN1Cc1cccc(F)c1F)NCCCC1CCCC1 (configuration not stated)	50µM*	39%	-19%	3%	-11%
COc1ccc(C=NNC(=S)NN=Cc2ccc(OC)c(OC)c2)cc1OC	.	-8%[57 µM]	.	.	?
CC(OC(=O)c1cccc(-n2cnnn2)c1)C(=O)Nc1ccccc1F (configuration not stated)	50µM*	17%	4%	.	-6%
Cc1ccccc1NC(=O)CSc1nnc(-c2ccoc2C)n1CCc1ccccc1	79µM*	19%	?	-15%	-19%
Cn1c(-c2ccco2)n[nH]c1=S	4.5µM*	22%	-13%	-14%	7.9µM*
COc1ccc(C2CC(=O)n3nc(C45CC6CC(CC(C6)C4)C5)nc3S2)cc1OC (configuration not stated)	11µM*	4%	-10%	1%	-7%
COC(=O)CCSc1cc(NCCCOC(C)=O)c([N+](=O)[O-])c2nonc12	.	8%[57 µM]	.	.	1%[57.1 µM]
c1csc(CNc2ccnc(-c3ccoc3)n2)c1	-4%[0.501 µM]	.	.	79µM*	.
C=CCn1c(N2CCN(c3ccc(OC)cc3)CC2)nc2c1c(=O)[nH]c(=O)n2C	50µM*	49%	-31%	15%	-14%
C=C(CCO)C1=CCN(S(=O)(=O)C(C)(C)C)[C@@H]1CCO	.	48%	.	.	1%
CSc1ccc(/C=C(/NC(=O)c2ccccc2)C(=O)NCCCn2ccnc2)cc1	-4%	17%	?	9%	-21%
CC1=NN(C(N)=S)C(=O)C1N=Nc1ccc(Cl)cc1Cl (configuration not stated)	.	-22%	?	10%	50µM*
COc1ccccc1NC1CCCCC1NS(=O)(=O)c1ccc(C)cc1 (configuration not stated)	.	-3%	-2%	2%	?
CC1CC(C)CN(CCOc2ccc(Br)cc2)C1 (configuration not stated)	11µM*	?	?	-19%	28µM*
COc1cccc2c1Oc1ncccc1N(C(=O)CCC(=O)NCc1ccc(C)cc1)C2	5.6µM*!	21%	-6%	14%	9%
CC(C)OCCCNc1ncc2c(n1)CC(c1ccccc1)CC2=O (configuration not stated)	?	-1%	.	-10%	-20%
SMILES	G9a block	HP1b chromo inh	BAZ2B block	Sfp inh	JMJD2A Tudor
COC(=O)c1sccc1NC(=O)c1cc(-c2cccc(C)c2)nc2ccccc12	6%	18%	11%	16µM*	-11%
Cc1ccc(N(CC(=O)N2CCOCC2)S(C)(=O)=O)cc1	15%	23%	4%	20%	1%
Cc1cc(/C=N/Nc2ccc([N+](=O)[O-])cn2)c(C)n1-c1ccccc1	?	7%	?	-23%	-32%
CC1CCN(C(=O)c2ccc(NC(=O)c3cccs3)cc2)CC1	25%	15%	0%	8%	-8%
Cc1ccc(S(=O)(=O)NCC(Nc2cccc(Cl)c2)c2ccccc2)cc1 (configuration not stated)	?	41%	-18%	.	-7%
O=c1cc(-c2ccccc2O)oc2c(O)c(O)ccc12	.	.	.	4µM*	.
O=C(CSc1nc2cc(Cl)ccc2s1)N1CCN(C(=O)c2ccco2)CC1	45µM*	20%	-9%	-25%	-20%
O=C1CCCc2c1[nH]c1ccccc21	?	-1%	11%	8%	-26%
COc1ccc(Oc2ncc3nc(C)c(=O)n(CCc4ccccc4)c3n2)cc1	6%[12.7 µM]	.	.	12%	.
COc1ccc(C(=O)/C=C2/C(=O)Nc3ccccc32)cc1OC	-50%	20%	-8%	0%	-15%
COC(=O)c1ccc(OC)c(CN2CCCN(Cc3ccc(C)cc3)S2(=O)=O)c1	-2%[59 µM]	44%	1%	.	5%
COc1ccc(C2C(C(=O)c3ccco3)=C(O)C(=O)N2c2nnc(C)s2)cc1 (configuration not stated)	.	15%	50µM*	10µM*	-13%
Cc1ccc(C(=O)NCC(=O)OCC(=O)NC(C)C2CC3CCC2C3)cc1 (configuration not stated)	28µM*	28%	16%	.	-11%
O=C1c2cc(S(=O)(=O)NCCO)ccc2-c2ccc(S(=O)(=O)NCCO)cc21	-17%	-38%	-19%	15%	-24%
CC(Oc1ccc2c(-c3ccccc3)cc(=O)oc2c1)C(=O)NCCN1CCOCC1 (configuration not stated)	13%	31%	-14%	13%	-2%
O=C1CSC(c2ccccc2)N1CC(O)c1ccc([N+](=O)[O-])cc1 (configuration not stated)	-29%	-7%	-1%	13%	-15%
Cc1cc(C(=O)OCC(=O)NC2CC2)c2ccccc2n1	?	48%	32%	.	-7%
O=C(c1ccco1)N1CCN(c2ccc([N+](=O)[O-])cc2F)CC1	-2%	31%	-24%	-4%	-22%
CCOC(=O)c1[nH]n(-c2ccc(Cl)cc2)c(=O)c1C	?	?	?	-18%	71µM*
O=C1c2ccccc2C(=O)N1/N=C/c1ccc(O)c(O)c1	11µM*	-20%[57 µM]	?	-30%	8.9µM*
COc1ccccc1C(CCNCc1ccc(N(C)C)cc1)c1ccc(OC(C)C)cc1 (configuration not stated)	18%[2.33 µM]	?	10µM*	-18%	13µM*
Cc1nc(SCC(=O)Nc2ccc3c(c2)OCCO3)nc(C)c1C	22µM*	56%	-11%	?	-9%
S=C(Nc1ccccc1Cl)N1CCCCC1	9%[59 µM]	30%	-1%	12%	-4%
CC(=O)c1sc2c(c1C)c(=O)n(-c1ccc(Cl)cc1)c(=O)n2Cc1ccc(Cl)cc1	6%[59 µM]	17%	6%	.	0%
O=C1NC(=S)S/C1=C\c1ccc2ccccc2c1	-5%	-5%	50µM*	3%	?
